“And” between values parts separate entries of the source, which are not always exact repeats. Equal values may be shown once. Records with an inconclusive call do not appear. The source made the active and inactive calls. Unless noted, the call rests on the fitted dose curve; in most records, active means well fitted curve in the direction sought with a large enough effect; inconclusive means small, poorly fitted or top-dose-only effect, or another doubt; inactive means no such curve, though single readings can be large; an effect the other way counts as inactive or inconclusive.
How the values were obtained:
[1] = molecular target: alpha-glucosidase (Oryza sativa, rice) (UniProt Q653V4); assay: Counterscreen for Glucocerebrosidase Inhibitors: qHTS Assay for Rice alpha-Glucosidase at pH 5.0 (AID 997);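 further: 0% = full activity with enzyme and -100% = basal without enzyme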
Procedure, shortened: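 Rice alpha-glucosidase (4 nM final) with 400 uM 4-methylumbelliferyl-alpha-D-glucopyranoside in citrate buffer pH 5.0, 20 min at room temperature, stopped at pH 10; fluorescence 365/440 nm, compounds 0.7 nM–77 uM, AC50 from Hill fits.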

[2] = Validation of Assay for Modulators of Lamin A Splicing (AID 1459; active means well fitted curve in the direction sought with a large enough effect in the signal ratio; the % refers to the signal ratio;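 further: cells exposed to compound for two days before reading; 0% is about no effect; ratio rise marks activators and ratio drop marks inhibitors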)
Procedure, shortened: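 HeLa S3 lamin A-EGFP/DsRed2 stable clone, 600 cells/well, Opti-MEM 2% FBS; compounds by pin tool; 48 hrs, 37 °C/5% CO2; Acumen 488 nm scan, objects 10-100 um; GFP/RFP intensity ratio.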

[3] = molecular target: DNA repair nuclease/redox regulator APEX1 (Homo sapiens) (UniProt P27695); assay: qHTS Validation Assay for Inhibitors of the Human Apurinic/apyrimidinic Endonuclease 1 (APE1) (AID 1705;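 further: TAMRA fluorescence gain over two minutes as APE1 cuts a quenched THF abasic duplex; on the % scale 0 is the no-effect control and ±100 the full control effect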)
DNA repair nuclease/redox regulator APEX1 (Homo sapiens), sequence (P27695 whole entry, looked up): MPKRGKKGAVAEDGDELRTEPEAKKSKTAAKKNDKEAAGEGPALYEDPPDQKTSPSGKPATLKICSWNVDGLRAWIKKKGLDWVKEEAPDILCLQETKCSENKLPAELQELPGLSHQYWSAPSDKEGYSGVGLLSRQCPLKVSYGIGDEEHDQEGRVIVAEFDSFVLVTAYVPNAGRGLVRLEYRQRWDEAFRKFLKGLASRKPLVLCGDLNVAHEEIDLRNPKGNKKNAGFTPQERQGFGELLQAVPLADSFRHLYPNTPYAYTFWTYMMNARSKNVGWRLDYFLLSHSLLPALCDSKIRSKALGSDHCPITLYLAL
Procedure, shortened: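 qHTS, 1536-well. APE1 + cpd 15 min RT → 50 nM TAMRA/BHQ-2 THF-abasic dsDNA substrate → kinetic fluorescence, 3 reads/60 s; delta(read3−read1) = reaction progress. No-enzyme buffer = negative control.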

[4] = Counterscreen for APE1 Inhibitors: Fluorescent Dye Displacement Validation Assay (AID 1707);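 further: plate controls were ThO with dsDNA and no compound for no effect and ThO without dsDNA for full effect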
Procedure, shortened: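 Compounds are scored by their ability to displace Thiazole Orange (250 nM) from a 50 nM TAMRA-tagged duplex bearing a tetrahydrofuran abasic site. Buffer is 50 mM Tris-HCl pH7.5, 50mM NaCl, 2 mM MgCl2, 0.01% Tween-20.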

[5] = molecular target: Endonuclease 4 (Escherichia coli (strain K12)) (UniProt P0A6C1); assay: Counterscreen for APE1 Inhibitors: qHTS Validation Assay for Inhibitors of Endonuclease IV (AID 1708); further: potency means the concentration at half of the fitted maximal effect; on activity change, negative = inhibition: on the % scale 0 is the no-effect control and ±100 the full control effect
Procedure, shortened: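 qHTS concentration-response format; LOPAC1280 tested under APE1-screen conditions. 2 nM enzyme, 15 min compound preincubation at RT, then 50 nM TAMRA/BHQ-2 abasic substrate; kinetic fluorescence read, three reads at 60 s intervals.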

[6] = qHTS for differential inhibitors of proliferation of Plasmodium falciparum line 7G8 (AID 1815);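 further: parasite growth measured after three days of incubation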; further: potency means the concentration at half of the fitted maximal effect;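 on activity change, negative = inhibition: plate controls were vehicle wells for no effect and reference inhibitor wells for full effect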
[7] = qHTS for differential inhibitors of proliferation of Plasmodium falciparum line GB4 (AID 1816); conditions: Potency: Plasmodium falciparum GB4 proliferation inhibition;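 further: parasite growth measured after 72 h incubation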; further: potency means the concentration at half of the fitted maximal effect;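 on activity change, negative = inhibition: 0% = vehicle DMSO and -100% = reference inhibitor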
[8] = qHTS for differential inhibitors of proliferation of Plasmodium falciparum line 3D7 (AID 1876); further: potency means the concentration at half of the fitted maximal effect
[9] = qHTS for differential inhibitors of proliferation of Plasmodium falciparum line D10 (AID 1877);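 further: parasites grown with compound for 72 h before DNA staining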; further: potency means the concentration at half of the fitted maximal effect;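 on activity change, negative = inhibition: plate controls were vehicle wells for no effect and reference inhibitor wells for full effect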
[10] = qHTS for differential inhibitors of proliferation of Plasmodium falciparum line Dd2 (AID 1882); conditions: Potency: Plasmodium falciparum Dd2 proliferation inhibition;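 further: plate controls were DMSO vehicle for no effect and 0.29 µM artemisinin for full effect; nearly all actives have a fitted effect of over 65% in size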
Procedure, shortened: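 Dd2-infected erythrocytes (0.3% parasitemia, 2.5% hematocrit final) incubated with compound 72 h at 37 C, 5% CO2; lysed with saponin/Triton buffer containing SYBR Green I, incubated overnight in the dark, then read by fluorescence (485/535 nm). Normalized to 0.29 uM artemisinin and DMSO.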

[11] = qHTS for differential inhibitors of proliferation of Plasmodium falciparum line W2 (AID 1883); conditions: Potency: Plasmodium falciparum W2 proliferation inhibition;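 further: parasites grown with compound for 72 h before lysis and staining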; further: potency means the concentration at half of the fitted maximal effect;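 on activity change, negative = inhibition: 0% = vehicle wells and -100% = control inhibitor wells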
[12] = qHTS for differential inhibitors of proliferation of Plasmodium falciparum line HB3 (AID 1886); conditions: Potency: Plasmodium falciparum HB3 proliferation inhibition;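 further: parasites grown with compound for 72 h before SYBR Green readout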; further: potency means the concentration at half of the fitted maximal effect;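 on activity change, negative = inhibition: plate controls were vehicle for no effect and reference inhibitor for full effect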
[13] = qHTS Assay for Modulators of Human Peripheral Myelin Protein 22 (PMP22) Expression/Activity (AID 1967; active means well fitted curve in the direction sought with a large enough effect in the signal ratio; the % refers to the signal ratio;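 further: 0% = untreated cells and 100% end not stated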)
Procedure, shortened: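 Luminescence ratio of Pmp22 promoter-driven green luciferase to EF-alpha-driven red luciferase, in engineered mouse MSC80 Schwann cells, served as read-out. Compounds were incubated 24h; untreated cells defined 0% Activity; curves were classified by r2, magnitude and activity.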

[14] = molecular target: Ferritin light chain (Equus caballus) (UniProt P02791); assay: qHTS Validation Assay for Identification of Novel General Anesthetics (AID 2323); further: on the % scale 0 is the no-effect control and ±100 the full control effect
Ferritin light chain (Equus caballus), sequence (P02791 2-175 limits assumed): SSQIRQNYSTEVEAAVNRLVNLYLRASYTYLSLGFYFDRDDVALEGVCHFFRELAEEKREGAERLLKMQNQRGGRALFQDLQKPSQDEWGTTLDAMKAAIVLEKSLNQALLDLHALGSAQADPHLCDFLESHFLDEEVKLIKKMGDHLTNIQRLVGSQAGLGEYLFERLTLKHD
Procedure, shortened: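 Fluorescence at 535 nm (excitation 380 nm) reported loss of 1-AMA binding to horse-spleen apoferritin (10 uM) in PBS with 50% saturated 1-aminoanthracene, after 10 min room-temperature incubation with compound; values from Hill fits of normalized response.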

[15] = molecular target: ATP-dependent DNA helicase Q1 (Homo sapiens) (UniProt P46063); assay: qHTS Validation Assay for Inhibitors of RecQ-Like Dna Helicase 1 (RECQ1) (AID 2353);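 further: plate controls were DMSO vehicle for no effect and enzyme-free control for full effect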
ATP-dependent DNA helicase Q1 (Homo sapiens), sequence (P46063 whole entry, looked up): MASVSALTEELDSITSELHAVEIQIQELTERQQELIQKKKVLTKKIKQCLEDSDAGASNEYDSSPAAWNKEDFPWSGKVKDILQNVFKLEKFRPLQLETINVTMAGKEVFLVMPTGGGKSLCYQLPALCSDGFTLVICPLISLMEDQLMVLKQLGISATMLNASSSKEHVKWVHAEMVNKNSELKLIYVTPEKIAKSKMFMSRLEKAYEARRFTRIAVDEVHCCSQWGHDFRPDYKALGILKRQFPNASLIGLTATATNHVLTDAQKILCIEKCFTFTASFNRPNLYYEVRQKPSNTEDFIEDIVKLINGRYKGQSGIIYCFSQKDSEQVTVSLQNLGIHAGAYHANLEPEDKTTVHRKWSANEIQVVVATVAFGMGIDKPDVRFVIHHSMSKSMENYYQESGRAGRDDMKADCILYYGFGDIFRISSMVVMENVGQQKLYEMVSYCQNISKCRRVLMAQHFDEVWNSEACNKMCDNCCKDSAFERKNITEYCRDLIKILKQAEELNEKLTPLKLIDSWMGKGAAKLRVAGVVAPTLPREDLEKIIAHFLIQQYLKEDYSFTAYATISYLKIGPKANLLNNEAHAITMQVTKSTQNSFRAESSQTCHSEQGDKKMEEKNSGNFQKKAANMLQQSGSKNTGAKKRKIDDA
Procedure, shortened: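 50 nM RECQ1T1 preincubated 15 min with compound in Tris pH 8.0 buffer with MgCl2, DTT, Tween-20 and 2.5 ug/ml poly(dI-dC); started with 200 nM TAMRA/BHQ-2 forked duplex and 2 mM ATP. Unwinding read as fluorescence (525/598 nm), two reads 2 h apart.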

[16] = qHTS Assay for Lipid Storage Modulators (AID 1519; calls by dose curve; on activity change, negative = inhibition: on the % scale 0 is the no-effect control and ±100 the full control effect); conditions: Drosophila S3 cells, BODIPY lipid droplet/cell ratio, laser cytometry, cells loaded with oleic acid; for activity change, negative = inhibition: at 57.5 µM (top of the series)
Procedure, shortened: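 Cells seeded at 5,000 per well were treated with compounds over a concentration series and loaded with oleic acid (400 uM, as added). Lipid droplet fluorescence (488 nm excitation, 500-530 nm channel) was read by laser-scanning cytometry and normalized to 20 uM Triacsin C.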

[17] = molecular target: RecQ-like DNA helicase BLM (Homo sapiens) (UniProt P54132); assay: qHTS Validation Assay for Inhibitors of Bloom's syndrome helicase (BLM) (AID 2364);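 further: plate controls were DMSO vehicle for no effect and enzyme-free control for full effect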
RecQ-like DNA helicase BLM (Homo sapiens), sequence (P54132 whole entry, looked up): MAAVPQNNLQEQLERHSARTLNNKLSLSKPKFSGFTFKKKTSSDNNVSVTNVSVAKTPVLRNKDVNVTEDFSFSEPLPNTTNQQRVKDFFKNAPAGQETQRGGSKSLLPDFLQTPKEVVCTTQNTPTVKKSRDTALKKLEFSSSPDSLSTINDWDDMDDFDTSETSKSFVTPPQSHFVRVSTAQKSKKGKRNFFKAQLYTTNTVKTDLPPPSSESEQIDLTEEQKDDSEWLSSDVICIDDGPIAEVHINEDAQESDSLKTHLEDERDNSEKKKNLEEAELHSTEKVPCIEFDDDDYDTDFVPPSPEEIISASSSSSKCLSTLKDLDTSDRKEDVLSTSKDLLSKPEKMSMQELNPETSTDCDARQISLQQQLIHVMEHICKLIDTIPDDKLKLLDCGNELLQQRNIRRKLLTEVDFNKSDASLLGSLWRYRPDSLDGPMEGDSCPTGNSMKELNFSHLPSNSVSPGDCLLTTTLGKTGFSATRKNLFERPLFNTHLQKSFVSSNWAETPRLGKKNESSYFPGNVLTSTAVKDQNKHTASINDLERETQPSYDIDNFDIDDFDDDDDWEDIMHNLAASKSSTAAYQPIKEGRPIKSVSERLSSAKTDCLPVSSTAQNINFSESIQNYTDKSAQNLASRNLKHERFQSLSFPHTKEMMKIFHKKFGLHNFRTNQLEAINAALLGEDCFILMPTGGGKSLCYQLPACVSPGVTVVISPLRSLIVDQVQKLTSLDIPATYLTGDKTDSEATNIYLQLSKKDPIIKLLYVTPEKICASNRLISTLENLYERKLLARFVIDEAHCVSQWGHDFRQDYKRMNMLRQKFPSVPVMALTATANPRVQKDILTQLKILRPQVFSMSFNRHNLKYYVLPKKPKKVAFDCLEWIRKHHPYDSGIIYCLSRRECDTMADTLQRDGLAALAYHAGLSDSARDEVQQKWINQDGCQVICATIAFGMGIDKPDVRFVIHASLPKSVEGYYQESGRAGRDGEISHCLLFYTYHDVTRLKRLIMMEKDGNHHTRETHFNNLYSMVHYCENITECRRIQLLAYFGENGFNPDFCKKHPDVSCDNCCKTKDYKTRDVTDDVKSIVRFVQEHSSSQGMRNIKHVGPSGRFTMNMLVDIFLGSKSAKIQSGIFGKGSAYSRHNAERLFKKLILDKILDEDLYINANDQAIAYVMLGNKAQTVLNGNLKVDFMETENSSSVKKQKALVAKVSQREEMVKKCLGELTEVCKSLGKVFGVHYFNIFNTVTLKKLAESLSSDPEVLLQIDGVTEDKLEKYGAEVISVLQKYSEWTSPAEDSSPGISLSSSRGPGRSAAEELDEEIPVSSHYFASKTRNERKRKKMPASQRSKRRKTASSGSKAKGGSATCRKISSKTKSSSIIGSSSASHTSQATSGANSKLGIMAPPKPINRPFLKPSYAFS
Procedure, shortened: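 Forked 20-bp duplex substrate (200 nM, TAMRA/BHQ-2) plus 2 mM ATP added after 15 min compound preincubation with 50 nM enzyme, pH 8.0, poly(dI-dC) 2.5 ug/ml. Strand separation followed by fluorescence (525/598 nm) over 2 h, normalized to enzyme-free and DMSO controls.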

[18] = molecular target: Lysosomal alpha-glucosidase (Homo sapiens) (UniProt P10253); assay: Confirmation of Inhibitors and Activators of Purified Human alpha-Glucosidase (AID 2115; active means well fitted curve in either direction with a large enough effect); conditions: purified human GAA enzyme activity
Procedure, shortened: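 Purified human enzyme (4 nM) with 4-methylumbelliferyl-alpha-D-glucopyranoside (400 uM), compounds up to 77 uM, in citrate/phosphate buffer pH 5.0 with 0.005% Tween-20. After 20 min at RT, stopped at pH 10; fluorescence ex 365/em 440 nm; AC50 from Hill fits.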

[19] = measured here: cell count channel max response
[20] = measured here: lipid channel max response

N[C@@H](Cc1ccc(O)c(I)c1)C(=O)O
inactive: outcome [1] | outcome [2] | Potency [3] | Potency [4] | Potency [5] | Potency [6] | Potency [7] | Potency [8] | Potency [9] | Potency [10] | Potency [11] | Potency [12] | outcome [13] | Potency [14] | Potency [15]

CNc1cc(NS(=O)(=O)c2ccc(N)cc2)nc(NC)n1
inactive: outcome [1] | outcome [2] | activity change, negative = inhibition [16] 0.422% | Potency [4] | Potency [6] | Potency [7] | Potency [8] | Potency [9] | Potency [10] | Potency [11] | Potency [12] | outcome [13] | Potency [15]
-14.7%: max response [16, 19]
-14.3%: max response [16, 20]

CCCC[C@@]1(C2CCCC2)Cc2cc(OCC(=O)O)c(Cl)c(Cl)c2C1=O
-23.6%: max response [16, 19]
active: Potency [6] 8.91 µM | Potency [7] 12.6 µM | Potency [11] 10 µM
-27%: max response [16, 20]
inactive: outcome [2] | activity change, negative = inhibition [16] -1.19% | Potency [4] | Potency [10] | outcome [13] | Potency [14] | Potency [15]

Cn1c(=O)c2c(nc(/C=C/c3cccc(Cl)c3)n2C)n(C)c1=O
inactive: outcome [2] | activity change, negative = inhibition [16] -4.15% | Potency [4] | Potency [5] | Potency [15]
-60.2%: max response [16, 19]
-62%: max response [16, 20]
active: Potency [6] 10 µM | Potency [11] 11.2 µM | Potency [12] 12.6 µM

NOCC(=O)O
-5.32%: max response [16, 19]
inactive: outcome [1] | outcome [2] | activity change, negative = inhibition [16] 2.14% | Potency [3] | Potency [4] | Potency [5] | Potency [7] | Potency [10] | outcome [13] | Potency [14] | Potency [15] | Potency [17]
0.0357%: max response [16, 20]

O=C(O)/C(=C/c1c(C(=O)O)[nH]c2cc(Cl)cc(Cl)c12)c1ccccc1
-8.09%: max response [16, 19]
inactive: outcome [1] | outcome [2] | activity change, negative = inhibition [16] 0.679% | Potency [3] | Potency [4] | Potency [5] | Potency [8] | Potency [9] | Potency [10] | Potency [12] | Potency [15]
-9.3%: max response [16, 20]

N=C(N)c1ccccc1
inactive: outcome [1] | outcome [2] | activity change, negative = inhibition [16] 0.991% | Potency [4] | Potency [5] | Potency [6] | Potency [7] | Potency [8] | Potency [9] | Potency [10] | Potency [11] | Potency [12] | outcome [13] | Potency [14] | Potency [15]
1.79%: max response [16, 20]
9.53%: max response [16, 19]

CC1C(=O)N(C)C(=O)c2nc[nH]c21 (centres undefined)
inactive: outcome [2] | Potency [3] | Potency [4] | Potency [5] | Potency [6] | Potency [7] | Potency [8] | Potency [9] | Potency [10] | Potency [11] | Potency [12] | outcome [13] | Potency [14]

NC(N)=NC(N)=Nc1cccc(Cl)c1
18.7% and -27.9%: max response [16, 20]
active: Potency [8] 11.2 µM | Potency [11] 5.01 µM | Potency [12] 8.91 µM
13.6% and -27.3%: max response [16, 19]
inactive: outcome [1] | outcome [2] | activity change, negative = inhibition [16] 3.33% and -0.622% | Potency [3] | Potency [4] | Potency [5] | Potency [10] | Potency [14] | Potency [15]

OC[C@H]1NC[C@@H](O)[C@@H]1O
inactive: outcome [2] | Potency [3] | Potency [4] | Potency [5] | Potency [6] | Potency [7] | Potency [8] | Potency [9] | Potency [10] | Potency [11] | Potency [12] | outcome [13] | outcome [18] | Potency [14] | Potency [15] | Potency [17]

O=c1onc2cnc3ccccc3n12
active: Potency [12] 5.62 µM
54.9%: max response [16, 20]
inactive: outcome [1] | outcome [2] | activity change, negative = inhibition [16] 0.198% | Potency [4] | Potency [5] | Potency [10] | Potency [11] | Potency [14] | Potency [15] | Potency [17]
54.3%: max response [16, 19]

CN1CCN(c2nc3cc(C(F)(F)F)ccc3n3cccc23)CC1
inactive: outcome [1] | outcome [2] | activity change, negative = inhibition [16] 2.45% | Potency [3] | Potency [4] | Potency [17]
20.6%: max response [16, 20]
18.9%: max response [16, 19]
active: Potency [6] 5.01 µM | Potency [7] 8.91 µM | Potency [8] 7.94 µM | Potency [9] 11.2 µM | Potency [11] 5.62 µM | Potency [12] 11.2 µM

CSC(=N)N
53.5%: max response [16, 19]
52.9%: max response [16, 20]
inactive: outcome [1] | outcome [2] | activity change, negative = inhibition [16] -0.307% | Potency [4] | Potency [5] | Potency [6] | Potency [7] | Potency [8] | Potency [9] | Potency [10] | Potency [11] | Potency [12] | outcome [13] | Potency [15]

CCCn1c(=O)c2c(ncn2C)n(CCC)c1=O
inactive: outcome [1] | outcome [2] | activity change, negative = inhibition [16] -2.98% | Potency [4] | Potency [5] | Potency [6] | Potency [7] | Potency [8] | Potency [9] | Potency [10] | Potency [12] | Potency [15]
-22.4%: max response [16, 19]
-33.5%: max response [16, 20]

CCCCCCCCCCCCCCC[C@H](O)[C@H](N)CO
active: Potency [5] 31.6 µM | Potency [11] 12.6 µM
-95.1%: max response [16, 20]
inactive: outcome [1] | outcome [2] | activity change, negative = inhibition [16] -9.53% | Potency [8] | Potency [10] | outcome [13] | Potency [15]
-83.5%: max response [16, 19]

c1ccc(C2CN3CCSC3=N2)cc1 (centres undefined)
10.3%: max response [16, 20]
0.909%: max response [16, 19]
inactive: outcome [2] | activity change, negative = inhibition [16] 7.49% | Potency [3] | Potency [4] | Potency [6] | Potency [8] | Potency [9] | Potency [10] | Potency [12] | Potency [14] | Potency [15] | Potency [17]

Nc1nc2[nH]c(=O)cnc2c(=O)[nH]1
60.5%: max response [16, 19]
55.1%: max response [16, 20]
inactive: outcome [1] | outcome [2] | activity change, negative = inhibition [16] 0.27% | Potency [4] | Potency [5] | Potency [6] | Potency [7] | Potency [8] | Potency [9] | Potency [11] | Potency [12] | Potency [15] | Potency [17]

COc1ccc(CCN(C)CCc2ccc(OC)c(OC)c2)cc1OC
active: Potency [11] 14.1 µM
7.2% and 26.8%: max response [16, 19]
4.66% and 25.1%: max response [16, 20]
inactive: outcome [1] | outcome [2] | activity change, negative = inhibition [16] -1.77% and -1.64% | Potency [3] | Potency [4] | Potency [9] | Potency [10] | Potency [12] | Potency [14] | Potency [15]

Source: PubChem BioAssay (NCATS)
